Results taken from PubChem BioAssay (Tox21).
Results filed as inconclusive are left out. Active and inactive are the calls of the source. Calls follow the shape of the dose curve; as a rule, active = well fitted cell-killing curve with a large enough effect in the repeat runs; inconclusive = weak or mixed curves, or effect the other way; inactive = flat fitted curve, though single readings scatter.

Test: cAMP Responsive Elements (CRE) small molecule agonists, cell-based qHTS assay: qHTS cell viability counter screen (AID 2060914);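 also: viability read after 3 h of compound exposure; nearly all actives have a fitted effect of over 50% in size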
Details: CRE-bla HEK293T viability, CellTiter-Glo luminescence, 5 h; series mostly up to 92.4 µM; activity change, negative = cytotoxicity: at the top concentration
From the text: National Center for Advancing Translational Sciences [NCATS]
Division of Preclinical Innovation [DPI]
U.S. Environmental Protection Agency [EPA]
National Institutes of Environmental Health Sciences [NIEHS]
National Toxicology Program [NTP]
U.S. Food and Drug Administration [FDA]
CREB (cyclic-AMP Responsive Element Binding Protein) is a cellular transcription factor. It binds to certain DNA sequences called cAMP Responsive Elements (CRE) and regulates the transcription of the genes. […] This cell line can be used to find agonists/antagonists of the cyclic AMP signaling pathway. The activation of the report gene under culture conditions can be detected by fluorescence intensity. This cell line has been used to screen the Tox21 10K compound library to identify agonists that induce oxidative stress. The cytotoxicity of the Tox21 compound library against the CRE-bla cell line was tested in parallel by measuring the cell viability using CellTiter-Glo assay (Promega, Madison, WI) in the same wells.
Tox21 Assay Protocol Summary:
CRE-bla Hek 293T cells were suspended in assay medium (DMEM containing 10% dialyzed FBS, 0.1 mM NEAA, 1 mM sodium pyruvate and 25 mM HEPES) and dispensed at 2,000 cells/5 uL /well into 1536-well black wall/clear bottom plates using a Multidrop Combi (ThermoFisher Scientific, Waltham, MA) dispenser. After the assay plates were incubated at 37 C/5% CO2 for 18 hrs, 23 nL of compounds dissolved in DMSO, positive controls or DMSO only was transferred to the assay plate by a pintool workstation (Kalypsys, San Diego, CA). After the plates were incubated at 37 C/5% CO2 for 3 hrs, 1 uL of LiveBLAzer B/G FRET substrate (Invitrogen, Carlsbad, CA) was added to each well using Bioraptr Flying Reagent Dispenser (FRD, Aurora Discovery, San Diego, CA). The plates were incubated at room temperature for 2 h, then fluorescence intensities were measured using an Envision plate reader (PerkinElmer, Shelton, CT) at Excitation 405nm, Emission 460nm and 530nm. The % activity was determined from the ratio of 460nm/530nm. For cell viability readout that measures cytotoxicity, 4 uL /well of CellTiter-Glo reagent was added into the assay plates using Bioraptr FRD. After 30 min incubation at room temperature, the luminescence intensity in the assay plates was measured using a ViewLux (PerkinElmer, Shelton, CT) plate reader.
% is scaled to controls: 0 for no effect and ±100 for the full control effect; potency is read from the fitted curve at half-maximal effect.

| Compound | Potency | activity change, negative = cytotoxicity |
| --- | --- | --- |
| C[Si](Cn1cncn1)(c1ccc(F)cc1)c1ccc(F)cc1 | inactive |  |
| C1CC2OC2CC1C1CO1 (stereo not given) | inactive |  |
| CC(C)CC#N |  | 3.7% (inactive) |
| CC(C)C1(C)N=C(c2nc3ccccc3cc2C(=O)O)NC1=O (stereo not given) | inactive |  |
| COc1ccc2c(C(=O)c3ccc(Cl)cc3)c(C)n(CC(=O)O)c2c1 |  | 0.254% [at 42.5 µM] (inactive) |
| CCCCN(CC)C(=O)SCCC | inactive |  |
| C=Cc1cccc(CCl)c1 |  | 4.91% [at 240 µM] (inactive) |
| C=CC1(C)OC(=O)N(c2cc(Cl)cc(Cl)c2)C1=O (stereo not given) | inactive |  |
| Fc1ccc(Oc2ccnc3cc(Cl)cc(Cl)c23)cc1 |  | 1.45% (inactive) |
| C#CCOC(=O)/C=C(C)/C=C/CC(C)CCCC(C)C (stereo not given) |  | -9.79% (inactive) |
| COC1=CC(=O)O[C@@H](CCc2ccccc2)C1 |  | 7.07% (inactive) |
| Cc1ccc2cc3c(ccc4ccccc43)c3c2c1CC3 |  | 2.35% [at 42.5 µM] (inactive) |
| O=C1CCCN1 | inactive |  |
| NNC(=S)NN | inactive |  |
| CCOP(OCC)OCC | inactive |  |
| CC1OC(C)OC(C)O1 (stereo not given) | inactive |  |
| CCN(CC)c1nc(C)cc(OP(=S)(OC)OC)n1 |  | -12.7% (inactive) |
| FC(F)OC(F)(F)C(F)Cl (stereo not given) |  | -3.88% (inactive) |
| CC(=O)Nc1ccc2c(c1)Cc1ccccc1-2 |  | -0.201% (inactive) |
| Nc1ccc(Cl)cc1 | inactive |  |

| Compound | Potency | activity change, negative = cytotoxicity |
| --- | --- | --- |
| CCOCN(C(=O)CCl)c1c(C)cccc1CC | inactive |  |
| O=[N+]([O-])c1ccc2c3c(cccc13)CC2 |  | -2.76% (inactive) |
| ClC(Cl)(Cl)c1ccccc1 | inactive |  |
| COC(C)(C)CCCC(C)C/C=C/C(C)=C/C(=O)OC(C)C (stereo not given) | inactive |  |
| C[C@]12CC[C@H]3[C@@H](CCC4=CC(=O)CC[C@@H]43)[C@@H]1CC[C@@H]2OC(=O)CCC1CCCCC1 |  | -6.86% [at 42.5 µM] (inactive) |
| CC(C)C#N | inactive |  |
| CNC(=O)Oc1ccccc1C(C)C |  | -5.42% (inactive) |
| NNC(N)=O |  | -7.17% (inactive) |
| CCC(C)(C)c1ccc(O)cc1 | inactive |  |
| CCCCCCCCn1cc[n+](C)c1 |  | -16.3% (inactive) |
| CCOP(=O)(OCC)OCC | inactive |  |
| C[C@]12C=CC3=C4CCC(=O)C=C4CC[C@H]3[C@@H]1CC[C@@H]2O | inactive |  |
| CCNP(=S)(OC)O/C(C)=C/C(=O)OC(C)C (stereo not given) |  | -8.45% (inactive) |
| Oc1ccc(I)cc1 |  | 4.23% (inactive) |
| C=CCOC(=O)C(C)(C)OC(=O)c1cc(-n2c(=O)cc(C(F)(F)F)n(C)c2=O)ccc1Cl |  | 4.27% (inactive) |
| CC(C)NCC(O)c1ccc(N)c(C#N)c1 (stereo not given) |  | -11.8% [at 42.5 µM] (inactive) |
| CCCN(CCC)c1c([N+](=O)[O-])cc(C(C)C)cc1[N+](=O)[O-] | inactive |  |
| CC(C(=O)c1ccccc1)N(C)C (stereo not given) |  | -6.51% [at 42.5 µM] (inactive) |
| CC[C@H](C)[C@H]1O[C@]2(C=C[C@@H]1C)C[C@@H]1C[C@@H](C/C=C(\C)[C@@H](O[C@H]3C[C@H](OC)[C@@H](O[C@H]4C[C@H](OC)[C@@H](NC)[C@H](C)O4)[C@H](C)O3)[C@@H](C)/C=C/C=C3\CO[C@@H]4[C@H](O)C(C)=C[C@@H](C(=O)O1)[C@]34O)O2 | 19.3 µM (active) |  |
| O=C=NC1CCCCC1 |  | 0.928% (inactive) |
